Data as given in PubChem BioAssay (NCI).
The panel holds about 83,000 compounds, 20% with a hit somewhere; the sample as a whole holds those more often.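 Testing used 96-well plates and a 48-hour single-concentration exposure. Example: -40 means 40% of the starting cells died.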 Active and inactive are the calls of the source. The calls were made as follows: active = growth percent below 10; inactive = the rest.

Assays:
Test in all cases: NCI-60 one-dose screen, 48 h (100 = growth as untreated, 0 = no growth, -100 = all killed)
Details in all cases: 10 µM unless noted
[1] = test system: HCT-15 colon
[2] = test system: HT29 colon
[3] = test system: SNB-75 CNS
[4] = test system: SNB-19 CNS
[5] = test system: U251 CNS
[6] = test system: PC-3 prostate
[7] = test system: SK-MEL-5 melanoma
[8] = test system: UACC-62 melanoma
[9] = test system: LOX IMVI melanoma
[10] = test system: SK-MEL-28 melanoma
[11] = test system: SK-MEL-2 melanoma
[12] = test system: SN12C renal
[13] = test system: UO-31 renal
[14] = test system: TK-10 renal
[15] = test system: ACHN renal
[16] = test system: CAKI-1 renal
[17] = test system: A498 renal
[18] = test system: MOLT-4 leukemia

Measured: growth

COC(=O)[C@H](Cc1cn(C)cn1)NC(=O)[C@@H](NC(=O)Nc1cc(C(F)(F)F)cc(C(F)(F)F)c1)C(C)(C)C
active: [2] -66.9% [100 µM] | [3] -55.1% [100 µM] | [4] -91.6% [100 µM] | [5] -89.9% [100 µM] | [6] -92.9% [100 µM] | [7] -67.4% [100 µM] | [8] -88.5% [100 µM] | [9] -86.6% [100 µM] | [10] -92.3% [100 µM] | [11] -88.7% [100 µM] | [12] -91.8% [100 µM] | [14] -82% [100 µM] | [15] 0.692% [100 µM] | [17] -77% [100 µM] | [18] -25.7% [100 µM]
inactive: [1] 70.5% [100 µM] | [13] 61.1% [100 µM] | [16] 55% [100 µM]

CCn1cnc(C[C@H](NC(=O)[C@@H](NC(=O)Nc2cc(C(F)(F)F)cc(C(F)(F)F)c2)C(C)(C)C)C(=O)OC)c1
active: [1] -68% [100 µM] | [2] -82.9% [100 µM] | [3] -98.8% [100 µM] | [4] -98.2% [100 µM] | [5] -94.5% [100 µM] | [6] -91.2% [100 µM] | [7] -98% [100 µM] | [8] -98.7% [100 µM] | [9] -87.4% [100 µM] | [10] -96% [100 µM] | [11] -91% [100 µM] | [12] -96.2% [100 µM] | [13] -94.1% [100 µM] | [14] -97.6% [100 µM] | [15] -95.8% [100 µM] | [16] -96% [100 µM] | [18] -49% [100 µM]

Cc1ccc(NC(=O)CCl)cc1Cl
active: [9] 6.84%
inactive: [1] 80.9% | [2] 107% | [3] 91% | [4] 94.5% | [5] 80.5% | [6] 86.8% | [7] 87.2% | [8] 80.5% | [10] 107% | [11] 85.1% | [12] 93.6% | [13] 98.5% | [14] 103% | [15] 92.3% | [16] 90.8% | [17] 119% | [18] 81.8%

CC[N+](C)(C)N
inactive: [1] 103% | [2] 102% | [3] 80.5% | [4] 95.5% | [5] 101% | [6] 100% | [7] 95.4% | [8] 105% | [9] 90.9% | [10] 94.9% | [11] 108% | [12] 104% | [13] 89.8% | [14] 100% | [15] 110% | [16] 95.4% | [17] 121% | [18] 104%

CCN(CC)C(=O)C1(C)CCCC2(C)c3cc(OC(C)=O)ccc3CCC12 (centres undefined)
inactive: [1] 87% | [2] 82.9% | [3] 80.9% | [4] 96.5% | [5] 81.5% | [6] 76.2% | [7] 67.6% | [8] 73.1% | [9] 101% | [10] 88.5% | [11] 80.3% | [12] 91.7% | [13] 54.4% | [14] 78.1% | [15] 80.7% | [16] 76.8% | [17] 83.9% | [18] 64.1%

[N-]=[N+]=Nc1ncc(-c2ccc(C(F)(F)F)cc2)c(NC2CCCCCC2)n1
active: [6] -8.57% [100 µM] | [11] 5.91% [100 µM] | [16] -14.6% [100 µM]
inactive: [1] 25.9% [100 µM] | [2] 31.4% [100 µM] | [3] 49.6% [100 µM] | [4] 40.9% [100 µM] | [5] 30.3% [100 µM] | [7] 26.5% [100 µM] | [8] 25.5% [100 µM] | [9] 39.9% [100 µM] | [10] 68.2% [100 µM] | [12] 42.5% [100 µM] | [13] 22.1% [100 µM] | [14] 45.3% [100 µM] | [15] 26.8% [100 µM] | [17] 32.9% [100 µM] | [18] 16.9% [100 µM]

CC(O)CN(CCO)CCN(CCO)CC(C)O (centres undefined)
inactive: [1] 101% | [2] 100% | [3] 98.7% | [4] 105% | [5] 106% | [6] 106% | [7] 106% | [8] 101% | [9] 98% | [10] 106% | [11] 114% | [12] 104% | [13] 99.6% | [14] 103% | [15] 102% | [16] 95.1% | [17] 112% | [18] 100%

CNc1nc2ncn(C)c2c(=O)[nH]1
inactive: [1] 74% | [2] 98% | [3] 81.3% | [4] 113% | [5] 97.3% | [6] 100% | [7] 101% | [8] 78.3% | [9] 71.6% | [10] 103% | [11] 94.3% | [12] 92% | [13] 83.3% | [14] 84.1% | [15] 71.5% | [16] 84.1% | [17] 96.4% | [18] 94.8%

CC#Cc1nc(Nc2cc(C)[nH]n2)c2ccccc2n1
active: [1] -0.521% [100 µM] | [2] 2.45% [100 µM] | [3] -14.3% [100 µM] | [5] -25.5% [100 µM] | [6] -28.8% [100 µM] | [7] -71.9% [100 µM] | [8] -84.1% [100 µM] | [9] -58.5% [100 µM] | [11] -51.2% [100 µM] | [12] -0.924% [100 µM] | [13] -6.22% [100 µM] | [14] 3.15% [100 µM] | [15] 3.22% [100 µM] | [16] -33.2% [100 µM] | [17] -94% [100 µM] | [18] -43.3% [100 µM]
inactive: [4] 43% [100 µM] | [10] 40.5% [100 µM]

CCCCCCCCCCCCCCCCNC(=O)Nc1ccc(C)c(NC(=O)NCCCCCCCCCCCCCCCC)c1
inactive: [1] 105% | [2] 104% | [3] 97% | [4] 96.9% | [5] 100% | [6] 84.5% | [7] 98.4% | [8] 95.5% | [9] 109% | [10] 112% | [11] 117% | [12] 103% | [13] 74.3% | [14] 112% | [15] 98.7% | [16] 117% | [17] 113% | [18] 104%

CCOc1ccc(N(C)c2ccc(/C=C/C3=[N+](C)c4ccccc4C3(C)C)cc2)cc1
inactive: [1] 18.9% | [3] 41.6% | [4] 26.8% | [8] 28.5% | [10] 19% | [17] 42.6%
active: [2] -25.1% | [5] -82.8% | [6] 0.484% | [7] 2.07% | [9] -48.1% | [11] -45.9% | [12] 2.99% | [13] 3.71% | [14] -16.1% | [15] -95.9% | [16] -2.85% | [18] -25.4%

CCn1cnc(C[C@H](NC(=O)[C@@H](NC(=O)Nc2cc(C(F)(F)F)cc(C(F)(F)F)c2)C(C)C)C(=O)OC)c1
active: [1] -78.6% [100 µM] | [2] -81% [100 µM] | [3] -100% [100 µM] | [4] -90.8% [100 µM] | [5] -94.3% [100 µM] | [6] -91.8% [100 µM] | [7] -98% [100 µM] | [8] -94.6% [100 µM] | [9] -86% [100 µM] | [10] -96% [100 µM] | [11] -86% [100 µM] | [12] -86.8% [100 µM] | [13] -97% [100 µM] | [14] -98.7% [100 µM] | [15] -98.7% [100 µM] | [18] -54.9% [100 µM]

COc1ccc(Nc2c3ccccc3nc3ccccc23)cc1
inactive: [1] 25.2% | [3] 16.2% | [4] 53.2% | [5] 16.1% | [6] 32.6% | [7] 24.8% | [8] 47.6% | [9] 21.3% | [10] 49.7% | [11] 54.5% | [12] 30.1% | [14] 51.8% | [16] 10.2% | [17] 42.1%
active: [2] 8.49% | [13] 7.72% | [15] -11% | [18] -9.93%

C=CCC(CCC(CC=C)C(=O)OCC)C(=O)OCC (centres undefined)
inactive: [1] 105% | [2] 102% | [3] 77.8% | [4] 96.2% | [5] 102% | [6] 97.9% | [7] 108% | [8] 101% | [9] 92.1% | [10] 91.1% | [11] 106% | [12] 100% | [13] 88.5% | [14] 91.6% | [15] 108% | [16] 103% | [17] 120% | [18] 104%

O=C(OCC1CC2(Cl)C(Cl)=C(Cl)C1(Cl)C2(Cl)Cl)C1C(C(=O)OCC2CC3(Cl)C(Cl)=C(Cl)C2(Cl)C3(Cl)Cl)C2(Cl)C(Cl)=C(Cl)C1(Cl)C2(Cl)Cl (centres undefined)
inactive: [1] 99.9% | [2] 99.6% | [3] 97.8% | [4] 106% | [5] 99.2% | [6] 105% | [7] 104% | [8] 107% | [9] 122% | [10] 112% | [11] 111% | [12] 105% | [13] 91.8% | [14] 105% | [15] 95.6% | [16] 90.8% | [17] 117% | [18] 85%

CC(C)OCC1CO1 (centres undefined)
inactive: [1] 100% | [2] 103% | [3] 92.7% | [4] 99.7% | [5] 102% | [6] 106% | [7] 108% | [8] 98.9% | [9] 113% | [10] 110% | [11] 123% | [12] 109% | [13] 95.8% | [14] 107% | [15] 98.7% | [16] 97.9% | [18] 110%
